Only some compounds are listed: those with a hit (about 1.1% of all), similar ones and a draw of the others.
AmpC inh no detg: qHTS Inhibitors of AmpC Beta-Lactamase (assay without detergent) | P00811 | AmpC nitrocefin hydrolysis, absorbance 480 nm, 0.0001% Triton | Potency, µM (doses to about 57.1 µM), hits mostly inhibitors | hit rate 0.52% among 330,000; also: nearly all actives have a fitted effect of over 20% in size
Target sequence (P00811 whole entry, looked up): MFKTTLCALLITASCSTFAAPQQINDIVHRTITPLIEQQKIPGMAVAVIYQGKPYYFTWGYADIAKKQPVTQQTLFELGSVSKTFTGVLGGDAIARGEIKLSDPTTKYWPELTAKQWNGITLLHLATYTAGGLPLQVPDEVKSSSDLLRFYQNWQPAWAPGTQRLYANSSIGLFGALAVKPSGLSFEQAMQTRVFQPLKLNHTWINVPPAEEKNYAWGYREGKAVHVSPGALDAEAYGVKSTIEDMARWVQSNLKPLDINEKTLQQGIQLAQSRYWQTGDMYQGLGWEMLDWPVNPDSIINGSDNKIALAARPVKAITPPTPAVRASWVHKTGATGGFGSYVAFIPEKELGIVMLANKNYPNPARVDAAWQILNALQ
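20 mM phosphate pH 7.0 + 0.01% (detergent screen) or 0.0001% Triton X-100; 5.3 nM AmpC reagent; cpd preinc 15 min RT; nitrocefin (800 uM stock) to start; A480 q20 s × 4 min; Activity was normalised to no-enzyme and no-compound control wells.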
VACV mCherry inh: qHTS for Stage-Specific Inhibitors of Vaccinia Orthopoxvirus: mCherry Reporter Primary qHTS. Vaccinia virus mCherry reporter infection, fluorescence. hit rate 0.63% among 310,000. Potency, µM (top dose mostly 36.5 µM), actives largely listed as inhibitors. AID 720579, 2013; calls by dose curve; tested in A549 cells; also: nearly all actives have a fitted effect of over 35% in size
AmpC inh detg: qHTS Inhibitors of AmpC Beta-Lactamase (assay with detergent) | P00811 | AmpC hydrolysis of nitrocefin, absorbance 480 nm, 0.01% Triton | Potency, µM (highest dose often 114 µM), most hits filed as inhibitors | hit rate 0.041% among 370,000; also: nearly all actives have a fitted effect of over 25% in size
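20 mM phosphate pH 7.0 + 0.01% (detergent screen) or 0.0001% Triton X-100; 5.3 nM AmpC reagent; cpd preinc 15 min RT; nitrocefin (800 uM stock) to start; A480 q20 s × 4 min; Activity was normalised to no-enzyme and no-compound control wells.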
Vaccinia Venus: qHTS for Stage-Specific Inhibitors of Vaccinia Orthopoxvirus: Venus Reporter Primary qHTS; Vaccinia virus Venus reporter expression, fluorescence; Potency, µM (series often up to 36.5 µM), usual class: inhibitors; hit rate 0.46% among 330,000; AID 720580, 2013; calls by dose curve; tested in A549 cells; also: nearly all actives have a fitted effect of over 30% in size
A number is an active result; – = inactive; ? = inconclusive; · = no result given; [ ] = another dose, or the depositor's remark. Unless noted, calls follow the shape of the dose curve; as a rule, active = well fitted curve in the direction sought with a large enough effect; inconclusive = small, poorly fitted or top-dose-only effect, or another doubt; inactive = no such curve, though single readings can be large; an effect the other way counts as inactive or inconclusive.

SMILES | AmpC inh no detg | VACV mCherry inh | AmpC inh detg | Vaccinia Venus
Cc1cccc(NC(=S)N/N=C/c2ccc([N+](=O)[O-])s2)c1 | – | 11µM | – | 22µM
O=C(Nc1sc2c(c1C(=O)Nc1ccc(Cl)cc1)CCCC2)c1cccs1 | · | 13µM | – | ?
COc1ccc(CNC(=O)Cn2cc3c(n2)CCCCC3)cc1 | 7.1µM | – | – | –
COc1cccc(CNC(=O)c2c(OC)cc(=O)n3c2CCN(C(=O)c2cc(F)cc(F)c2)CC3)c1 | · | – | · | –
O=C1CC[C@@H](C(=O)NCC2Cc3cc(Cl)cc(-c4ccc5[nH]ccc5c4)c3O2)N1 (stereo partly specified) | · | – | · | –
CC1C/C(=C\c2cccnc2)C(=O)/C(=C/c2cccnc2)C1 (stereo unspecified) | – | ? | – | 8.9µM
CC(=O)NC(c1ccc(C)cc1)c1cc([N+](=O)[O-])c2cccnc2c1O (stereo unspecified) | – | 12.6µM | – | ?
O=c1cc(O)c2c([nH]1)CCC2 | · | – | · | –
Cc1cc(C(=O)Nc2ccccc2-c2nc(CNC(=O)c3cscn3)c(C)o2)c(C)o1 | · | – | · | –
CC1(C)CC(C(=O)N2CCOc3ccc(CN4CCN(Cc5ccccn5)CC4)cc3C2)CCO1 (stereo unspecified) | · | – | · | –
Cc1cnc(-n2ncc(C(=O)N(C)C3CCOC3)c2C)nc1-c1ccc(F)cc1 (stereo unspecified) | · | – | · | –
CCC(=O)NC(c1ccc(C)cc1)c1cc([N+](=O)[O-])c2cccnc2c1O (stereo unspecified) | – | 11.2µM | – | ?
CC(C)c1nc(C(=O)N2CCOc3ccc(CN4CCN(c5ccccn5)CC4)cc3C2)cs1 | · | – | · | –
O=C1C(=Cc2ccncc2)CCCc2ccccc21 | · | – | · | –
Cc1nn(-c2ccccn2)c2c1-c1nc(N)sc1CC2 | · | – | · | –
COc1nc(Nc2nc3ccccc3c(=O)[nH]2)nc2ccc(C)cc12 | – | 2µM | – | 2µM
COc1ccc(CNC(=S)Nc2ccc(Br)cc2)cc1 | – | – | – | –
Cc1nnc(N2CCC(C(=O)NCc3ccc(N(C)C)cc3)CC2)c2nn(-c3ccccc3)c(C)c12 | · | 13µM | – | 13µM
Cc1cc(C2CCCCC2)n(O)c(=O)c1 | – | 4.47µM | – | ?
COc1cc(C(=O)NC(c2ccccc2Cl)c2cc(Cl)c3cccnc3c2O)cc(OC)c1OC (stereo unspecified) | · | 11µM | – | –
CCN(c1ccccc1)S(=O)(=O)c1ccc(NC(=S)NC(=O)c2cccs2)cc1 | 14µM | –[1.46 µM] | – | ?
COc1cc(=O)n2c(c1C(=O)N(C)Cc1nccs1)CCN(Cc1ccc(F)c(F)c1)CC2 | · | – | · | –
C[N+]1(CC(=O)c2ccc(I)cc2)CCOCC1 | · | – | · | –
O=S(=O)(Nc1cccc(-c2nc3cccnc3s2)c1)c1ccc2c(c1)OCCO2 | 3.2µM | – | ? | –
Cc1ccc(C(=O)c2cc(C)sc2NC(=O)CN2CCN(C(=O)c3ccco3)CC2)cc1 | – | 11µM | ? | ?
SMILES | AmpC inh no detg | VACV mCherry inh | AmpC inh detg | Vaccinia Venus
Cc1ccc2oc(-c3ccc(C)c(NC(=O)COc4ccc(Cl)cc4)c3)nc2c1 | · | – | · | –
O=C(NCC1Cc2cccc(-c3ncccn3)c2O1)C1CCCO1 (stereo unspecified) | · | – | · | –
Cc1cnc(-n2ncc(C(=O)N(C)C3CCOC3)c2-c2cccs2)nc1-c1ccc(F)cc1 (stereo unspecified) | · | – | · | –
COc1cccc(NC(=O)c2cccc(C(=O)Nc3cccc(OC)c3)n2)c1 | – | – | – | –
COc1cc2c(cc1OC)C1Cc3ccc(OC)c(OC)c3CN1CC2 (stereo unspecified) | – | – | – | –
Cc1ccc(NC(=O)COc2ccc(C(=O)c3ccccc3)cc2)c(O)c1 | 16µM | ? | – | –
COc1ccc(OC)c(-c2ccnc(-n3ncc(C(=O)N4CCN(CCO)CC4)c3C3CC3)n2)c1 | · | – | · | –
S=c1ncc2n[nH]nc2[nH]1 | · | – | · | –
CS(=O)(=O)Nc1cccc(C2=NN(S(C)(=O)=O)C(c3ccc4c(c3)OCO4)C2)c1 (stereo unspecified) | 40µM | – | – | –
C=CCNc1nc(-c2ccccn2)nnc1-c1ccccc1 | – | 28µM | – | ?
O=C(Nc1nc2ccccc2s1)c1ccc([N+](=O)[O-])o1 | – | · | – | ·
Cc1cc(C)c2ccc(N)nc2c1O | – | 13µM | – | ?
COC(=O)N1C/C=C\C(c2ccc(OC)cc2)N(Cc2ccc(F)cc2)C(=O)C1 (stereo unspecified) | – | – | – | –
Cc1cc(C)c(S(=O)(=O)/N=C2\C=C(Nc3ccc(C(=O)O)cc3)C(=O)c3ccccc32)c(C)c1 | 12.6µM | ? | – | ?
CSc1nnc(CNS(=O)(=O)c2ccc(F)cc2F)n1-c1ccccc1C | · | – | · | –
CCN(Cc1ccccc1)c1ccc(/C=C/c2nccc3ccccc23)cc1 | · | – | · | –
C=C1[C@@H](O)[C@H](CC(C)C)N(Cc2ccccc2Br)S1(=O)=O | · | ? | · | 10µM
S=C(c1cn(CCOc2ccccc2)c2ccccc12)N1CCCC1 | – | ? | – | ?
C=CC[C@@H](CC(=O)N(CCO)Cc1ccccc1)C(=O)N[C@@H](COC(=O)[C@@H](CC=C)Cc1ccc(F)cc1)Cc1c[nH]c2ccccc12 | – | ? | · | 10µM
CC(C)N(C(=O)[C@H]1C[C@H](CC(=O)NCCC2=CCCCC2)C(=O)N2CCc3c([nH]c4cc(-c5ccco5)ccc34)[C@]12C)C(C)C | – | 10µM | · | 11.2µM
COc1ccc(Cl)cc1S(=O)(=O)N1CCN(C(=O)c2n[nH]c(=O)c3ccccc23)CC1 | – | 28.2µM | · | ?
COc1ccc(S(=O)(=O)N(C)CC(=O)Nc2c(F)cccc2F)cc1 | 0.141µM | – | – | –
COc1cccc2cc(C(C)=O)c(=O)oc12 | – | · | ? | ·
CC1CC2(C)Oc3ccccc3CC2C(C)C1CNCCCN(C)C (stereo unspecified) | – | ? | – | 14µM
CCC1CN2CCc3cc(OC)c(OC)cc3C2CC1CC1NCCc2cc(OC)c(OC)cc21 (stereo unspecified) | · | 2.24µM | · | 2.51µM
Cc1cc2cc(CNC(=O)Nc3ccccc3)ccc2[nH]1 | 22.4µM | · | – | ·
COc1cc(OC)c(-c2nn3c(-c4ccco4)nnc3s2)cc1OC | – | 11.2µM | – | ?
C=CCC[C@H](Cc1ccc(F)cc1)C(=O)OC[C@@H](Cc1c[nH]c2ccccc12)NC(=O)[C@H](CC=C)CC(=O)N(CCO)Cc1ccccc1 | – | ? | · | 10µM
COc1cccc(C(=O)NCC2Cc3cccc(-c4cccnc4)c3O2)c1 (stereo unspecified) | · | – | · | –

Source: PubChem (National Center for Advancing Translational Sciences (NCATS))
